HTT cytoprotect: protects HTT-Q103 PC12 cells, measured by ATP | 230,000 tested, 0.14% active | Potency, µM (titrated, usually from 56.4 µM), for the others: cytoprotection (ATP increase), actives largely listed as activators | PC12 HTT-Q103 induced, cytoprotection, ATP luminescence, 40 h; note: % of control where 0% means no effect; nearly all actives have a fitted effect of over 45% in size
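ATP quantification (ATPlite) reports survival of PC12 cells in which tebufenozide, 100 nM final, switches on Htt exon 1 with 103 glutamines linked to GFP; compounds are titrated.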
ALDH1A1 block: ALDH1A1 (human) enzyme inhibition. 220,000 tested, 7.3% active. Purified ALDH1A1, NADH fluorescence, propionaldehyde substrate. AID 1030. Potency, µM (top dose mostly 75.3 µM), for inactives: at the highest dose activity, negative = inhibition, actives largely listed as inhibitors; active = well fitted inhibition curve with a large enough effect, not every such curve was filed as active; inconclusive = small, poorly fitted or top-dose-only effect, or another doubt; inactive = no such curve, though single readings can be large or run the other way;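 note: plate controls were no enzyme wells and a reference inhibitor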
Lamin A splicing: changes lamin A minigene splicing in HeLa cells. AID 1487. HeLa LMNA splicing GFP/RFP minigene ratio, 48 h. 200,000 tested, 0.01% active. Potency, µM (highest dose often 46.1 µM), for inactives: at the highest dose ratio change, negative = inhibition, usual class: inhibitors; active = well fitted inhibition curve with a large enough effect in the signal ratio, with a control signal flat, not every such curve was filed as active; inconclusive = small, poorly fitted or top-dose-only effect, or effect the other way, or a change in a side signal; the % refers to the signal ratio; note: % is set by controls: 0 for no effect and ±100 for the full control effect
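Read-out is the ratio of GFP to DsRed2 object intensity, acquired by 488 nm laser-scanning cytometry on HeLa lamin A-EGFP minigene reporter cells. Compound incubation 48 hrs at 37 °C in Opti-MEM with 2% FBS; DMSO 0.5% final.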
HTT aggregate: reduces HttQ103-GFP aggregates in PC12 cells; Potency, µM (titrated, usually from 46.1 µM), without a hit: at the highest dose activity change, negative = inhibition, usual class: inhibitors; PC12 HttQ103-GFP aggregates, Acumen cytometry, 40 h; 220,000 tested, 1.1% active; note: % is set by controls: 0 for no effect and ±100 for the full control effect; nearly all actives have a fitted effect of over 60% in size
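Compounds (qHTS titration) were added to PC12 cells expressing an ecdysone-driven HTT exon 1 Q103–GFP fusion after induction with 100 nM tebufenozide. Aggregate formation was measured as GFP objects in cell lysates.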
KinaseGlo FLuc: counter-screen: inhibitors of Kinase-Glo firefly luciferase; Potency, µM (top dose mostly 38.3 µM), without a hit: top-dose activity change, negative = inhibition, most hits filed as inhibitors; 200,000 tested, 0.28% active; Kinase-Glo luciferase, ATP luminescence, 8 min; Q27757; note: % is set by controls: 0 for no effect and ±100 for the full control effect; nearly all actives have a fitted effect of over 60% in size
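Light output from Kinase-Glo luciferase with luciferin and 10 uM ATP in 50 mM imidazole pH 7.2, KCl, MgCl2, Tween 20, BSA; compound pin-delivered, 8-min ambient incubation, then luminescence read.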
HPGD inh: HPGD (human) dehydrogenase inhibition. P15428. purified HPGD, NADH fluorescence kinetic, PGE2 substrate. Potency, µM, inactives show at the highest dose activity change, negative = inhibition, hits mostly inhibitors. 150,000 tested, 4.3% active. AID 894; active = well fitted inhibition curve with a large enough effect, not every such curve was filed as active; inconclusive = small, poorly fitted or top-dose-only effect, or another doubt; inactive = no such curve, though single readings can be large or run the other way; note: % is set by controls: 0 for no effect and ±100 for the full control effect
Target sequence (P15428 whole entry, looked up): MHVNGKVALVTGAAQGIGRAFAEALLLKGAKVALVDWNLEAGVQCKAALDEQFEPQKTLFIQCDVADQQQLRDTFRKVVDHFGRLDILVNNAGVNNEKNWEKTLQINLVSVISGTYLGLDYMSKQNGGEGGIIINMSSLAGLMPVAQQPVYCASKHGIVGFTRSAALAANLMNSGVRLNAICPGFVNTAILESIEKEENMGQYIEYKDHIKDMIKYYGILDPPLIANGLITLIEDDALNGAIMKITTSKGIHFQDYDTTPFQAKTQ
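20 nM HPGD preincubated 15 min at room temperature with compound in 50 mM Tris-HCl pH 8, 0.01% Tween 20. Started with 1 mM NAD+ and 30 uM prostaglandin E2; NADH fluorescence (360/450 nm) read 5 times over 30-s intervals, last minus first.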
* marks the source's active call; other numbers are inactive results; ! = a repeat was not active; [ ] = another dose, or the depositor's remark. A selection: hits, their analogues and other compounds. The true share with any hit is near 9%. Unless noted, calls come from the whole dose curve; as a rule, active = well fitted curve in the direction sought with a large enough effect; inconclusive = small, poorly fitted or top-dose-only effect, or another doubt; inactive = no such curve, though single readings can be large; an effect the other way counts as inactive or inconclusive. Potency is the fitted concentration of half-maximal effect.

For Cc1ccc(NC(=O)C2CCCN(S(=O)(=O)c3c(C)noc3C)C2)cc1 (configuration not stated) the results were HTT cytoprotect -24%, ALDH1A1 block 13%, Lamin A splicing 25%[46 µM], HTT aggregate 8% and KinaseGlo FLuc 0%.
For CC(=O)NC(CC(C)C)C(=O)NC(=O)NCc1ccccc1 (configuration not stated) the results were HTT cytoprotect -6%[10 µM], ALDH1A1 block 5µM*, Lamin A splicing 15%, HTT aggregate 10%, KinaseGlo FLuc -1% and HPGD inh -1%.
Screening CSCC[C@H](NC(=O)OC(C)(C)C)c1nnc(SCC(=O)Nc2ccc(C)cc2C)o1 returned HTT cytoprotect -3%[0.074 µM], ALDH1A1 block 3%, Lamin A splicing 0%, HTT aggregate 7%, KinaseGlo FLuc -5% and HPGD inh -13%.
`C=CCCCCCCCCCCCc1ccco1` gave ALDH1A1 block inconclusive, Lamin A splicing 20%, KinaseGlo FLuc 0% and HPGD inh 0.79µM*.
CCN(CC)CCOC(=O)C1(c2ccc([N+](=O)[O-])cc2)CCCC1 was read as HTT cytoprotect 0.32µM*!, ALDH1A1 block -6%, Lamin A splicing inconclusive, KinaseGlo FLuc 2% and HPGD inh -1%.
COc1ccc(N2C(=O)C3CC(C)=C(C)CC3C2=O)c(OC)c1 (configuration not stated) was read as HTT cytoprotect -3%[10 µM], ALDH1A1 block 10%, Lamin A splicing 0%, HTT aggregate 10%, KinaseGlo FLuc 3% and HPGD inh -3%.
`CCCCOc1cccc(C(=O)NC(=S)Nc2cccc(NC(=O)c3ccccc3Cl)c2)c1` gave HTT cytoprotect 23%[10 µM], ALDH1A1 block 2µM*, Lamin A splicing -10%, HTT aggregate 3%, KinaseGlo FLuc -1% and HPGD inh -11%.
CCc1ccc(N(CC)C(=O)c2ccc3c(Cl)c4c(nc3c2)CCC4)cc1 was read as ALDH1A1 block inconclusive, Lamin A splicing inconclusive, HTT aggregate inconclusive, KinaseGlo FLuc -1% and HPGD inh inconclusive.
CCOC(=O)c1c(-c2ccc(C)s2)csc1N was read as HTT cytoprotect -45%, ALDH1A1 block 3.2µM*, HTT aggregate 8% and KinaseGlo FLuc -1%.
`COc1cc(OC)cc(-n2nnnc2SCC(=O)N2CCCc3ccccc32)c1` gave HTT cytoprotect 13%[10 µM], ALDH1A1 block 2.8µM*, Lamin A splicing -9%, HTT aggregate 2%, KinaseGlo FLuc -3% and HPGD inh -18%.
For CC(=O)n1cc(-c2ccncc2)c2ccccc21 the results were HTT cytoprotect 13%, ALDH1A1 block -1%, Lamin A splicing -4%, HTT aggregate inconclusive, KinaseGlo FLuc 0% and HPGD inh -9%.
O=C1C2C(C(=O)N1/N=C/c1cc([N+](=O)[O-])ccc1O)C1C=CC2C12CC2 (configuration not stated) was read as HTT cytoprotect 21%, ALDH1A1 block inconclusive, Lamin A splicing 2%, HTT aggregate -4%, KinaseGlo FLuc -6% and HPGD inh -22%.
Screening Cc1ccc(-n2c(SCC(=O)Nc3ccc4c5c(cccc35)CC4)nc(O)cc2=O)cc1 returned ALDH1A1 block inconclusive, Lamin A splicing inconclusive, HTT aggregate 24%, KinaseGlo FLuc 0% and HPGD inh -4%.
Screening O=S(=O)(NC1CC2CCC1C2)c1ccc2c(c1)OCCO2 (configuration not stated) returned HTT cytoprotect -4%, ALDH1A1 block inconclusive, Lamin A splicing inconclusive, HTT aggregate -1%, KinaseGlo FLuc -4% and HPGD inh -19%.

Screens: PubChem BioAssay, National Center for Advancing Translational Sciences (NCATS)
